This is part of a sample that, as a whole, favours compounds with a hit. Of some 83,000 tested, about 20% had one in any assay.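 Negative percent growth values reflect cell death: -40 means 40% of the cells present at the start died, and -100 means all died.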 Values without a mark were called inactive. Calls of active or inactive are those of the source. How the source made its calls: active means growth percent below 10; inactive means the rest.
Key:
Assay in all cases: NCI-60 one-dose screen, 48 h (100 = growth as untreated, 0 = no growth, -100 = all killed)
Conditions in all cases: 10 µM unless noted
DU-145 prostate = system: DU-145 prostate
K-562 leukemia = system: K-562 leukemia
MALME-3M melanoma = system: MALME-3M melanoma
MDA-MB-231 breast = system: MDA-MB-231 breast
RXF 393 renal = system: RXF 393 renal
SF-268 CNS = system: SF-268 CNS
SF-295 CNS = system: SF-295 CNS
SF-539 CNS = system: SF-539 CNS
UACC-257 melanoma = system: UACC-257 melanoma
M14 melanoma = system: M14 melanoma
HT29 colon = system: HT29 colon
SNB-75 CNS = system: SNB-75 CNS
SNB-19 CNS = system: SNB-19 CNS
U251 CNS = system: U251 CNS
SK-MEL-5 melanoma = system: SK-MEL-5 melanoma
LOX IMVI melanoma = system: LOX IMVI melanoma
SK-MEL-28 melanoma = system: SK-MEL-28 melanoma
UACC-62 melanoma = system: UACC-62 melanoma
PC-3 prostate = system: PC-3 prostate

SMILES	growth (DU-145 prostate)	growth (K-562 leukemia)	growth (MALME-3M melanoma) [%]	growth (MDA-MB-231 breast) [%]	growth (RXF 393 renal)	growth (SF-268 CNS) [%]	growth (SF-295 CNS)	growth (SF-539 CNS)	growth (UACC-257 melanoma) [%]	growth (M14 melanoma)	growth (HT29 colon)	growth (SNB-75 CNS)	growth (SNB-19 CNS) [%]	growth (U251 CNS) [%]	growth (SK-MEL-5 melanoma) [%]	growth (LOX IMVI melanoma) [%]	growth (SK-MEL-28 melanoma) [%]	growth (UACC-62 melanoma) [%]	growth (PC-3 prostate) [%]
Cc1nc2cc(Nc3nc(NCCN)nc(Nc4ccc(F)cc4)n3)ccc2n1Cc1ccccc1	82.2%	-36.8% (active)	93.5	60.4	72%	71.8	79.8%	96%	90.5	81.6%	35.1%	84.2%	91.6	77.4	86.6	58.2	107	–	–
O=C(COc1ccc(/C=C2\CSc3ccccc3C2=O)cc1)c1ccc(Cl)cc1	113%	99.2%	98.7	97	90.4%	104	125%	106%	121	101%	121%	108%	92.3	104	116	95	124	83	–
Nc1nc(-c2ccnc(Cl)c2)nn1-c1nc2ccccc2s1	115%	112%	97.3	89.5	108%	100	101%	98.5%	113	101%	112%	103%	98.9	107	106	102	104	97	–
O=C1CC2c3cc(-c4cc5ccccc5o4)ccc3CCN2C(=O)N1c1ccccc1 (stereo not drawn)	96.5%	58.4%	71.6	93.3	114%	92.4	90%	106%	87.8	90.7%	85.7%	73.8%	–	–	82.7	94.4	99.8	81.1	51.9
COc1ccc(/C=C(\C#N)c2cc3ccccc3n2C)cc1	2.99% (active)	7.26% (active)	60.8	31	-6.28% (active)	47.5	9.9% (active)	-15.9% (active)	72.6	6.61% (active)	9.49% (active)	1.11% (active)	32.8	15.9	23.2	39.4	62.1	38.3	38.8
Cc1nn(-c2ccccc2)c2nc3nc4c(c(N)c3c(-c3ccc(Cl)cc3)c12)CCCC4	109%	53.4%	108	91.5	90.9%	105	96%	96.9%	91.9	106%	91.5%	101%	108	–	101	94.4	97.2	108	94.7
COc1ccc(/C=N/OCC(O)CNCc2ccccc2)cc1OC1CCCC1 (stereo not drawn)	105%	78%	106	101	95.5%	91.7	103%	98%	97.2	98.4%	104%	77.9%	95.2	99.6	93.3	91.4	109	98.3	86.7
COc1ccc(/C=N/NC(=O)c2cnn3c2NC(c2ccccc2)C3)cc1OC1CCCC1 (stereo not drawn)	98.3%	70.4%	123	66.6	104%	93.4	90.7%	87.2%	98.7	93.5%	90.6%	84.3%	87.7	83	78.8	85.2	108	83	79.1
COc1ccc(-c2c3c(N)c4c(nc3nc3c2c(C)nn3-c2ccccc2)CCCC4)cc1	80.4%	11.9%	113	76.1	84.2%	86	84.9%	91.8%	108	87.9%	21.1%	78.6%	103	–	90.9	92.6	96.9	92.9	64.9

Reference: PubChem BioAssay (NCI)
